The test system of assay [1] is CRL-7250. Put plainly: Cytotoxic Profiling of Annotated Libraries Using Quantitative High-Throughput Screening (AID 1296008). Also: nearly all actives have a fitted effect of over 60% in size. Also: potency is read from the fitted curve at half-maximal effect. As to max response: % is scaled to controls: 0 for no effect and ±100 for the full control effect. To be noted: Five cell lines viability, CellTiter-Glo ATP luminescence, 48-72 h; max response: hits give low values. The method in brief: (§1)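 Compounds were pin-transferred onto cells and incubated 48 or 72 hr at 37 degree Celsius, 95% humidity. CellTiter-Glo was added, plates sat 10 min at room temperature, then ATP-coupled luminescence was imaged as the viability read-out.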
For orientation: In ATP-based viability assays light output follows the ATP content of the culture.

The test system of assay [2] is HEK293. Described as above. To be noted: Five cell lines viability, CellTiter-Glo ATP luminescence, 48-72 h; max response: hits give low values. The essentials:
as §1

The subject of assay [3] is HaCat. The description is as above. To be noted: Five cell lines viability, CellTiter-Glo ATP luminescence, 48-72 h; max response: hits give low values. The essentials:
as §1

The test system of assay [4] is KB-3-1. The assay is described as above. To be noted: Five cell lines viability, CellTiter-Glo ATP luminescence, 48-72 h; max response: hits give low values. The essentials: as §1
In assay [5] the test system is NIH3T3. The description is as above. To be noted: Five cell lines viability, CellTiter-Glo ATP luminescence, 48-72 h; max response: hits give low values. The essentials:
as §1

Assay [6] concerns MCC-13. Put plainly: qHTS assay to identify novel small-molecules to repurpose for Merkel cell carcinoma treatment (AID 1296009). Also: nearly all actives have a fitted effect of over 60% in size. Also: potency is read from the fitted curve at half-maximal effect. As to activity change, negative = cytotoxicity: % is scaled to controls: 0 for no effect and ±100 for the full control effect. Conditions: MCC and control cell lines, CellTiter-Glo viability, 72 h; series mostly up to 46 µM. The essentials:
(§2)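 Cells exposed to NPC (8-point) and MIPE (11-point) compound dilutions for 72 hr at 37 degree celsius; viability read by CellTiter-Glo luminescence, normalized to no-cell and DMSO in-plate controls.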

Assay [7] deals with MKL-1. The description is as above. To be noted: MCC and control cell lines, CellTiter-Glo viability, 72 h; series mostly up to 46 µM. The method in brief:
as §2

The test system of assay [8] is MKL-2. The description is as above. To be noted: MCC and control cell lines, CellTiter-Glo viability, 72 h; series mostly up to 46 µM. The method in brief:
as §2

In assay [9] the test system is UISO. The assay is described as above. To be noted: MCC and control cell lines, CellTiter-Glo viability, 72 h; series mostly up to 46 µM. The essentials:
as §2

In assay [10] the test system is C33A. Put plainly: Primary qHTS to identify gynecologic anti-cancer compounds using libraries of approved drugs and bioactive compounds (AID 1345084). Also: % is scaled to controls: 0 for no effect and ±100 for the full control effect; nearly all actives have a fitted effect of over 55% in size. Conditions: Gynecologic cancer cell panel viability, ATPlite luminescence, 48 h; series mostly up to 57.5 µM. The method in brief: (§3)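 Luminescence from the ATPlite ATP-monitoring reagent indicates viable cell number; lower signal means cytotoxicity. Cells received compound 16 h after seeding and were exposed for 48 h across five concentrations.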

In assay [11] the test system is CAOV3. The description is as above. Conditions: Gynecologic cancer cell panel viability, ATPlite luminescence, 48 h; series mostly up to 57.5 µM. The essentials: as §3
Assay [12] concerns CASKI. The assay is described as above. To be noted: Gynecologic cancer cell panel viability, ATPlite luminescence, 48 h; series mostly up to 57.5 µM. The method in brief: as §3
Assay [13] has as its system Es-2. The assay is described as above. Conditions: Gynecologic cancer cell panel viability, ATPlite luminescence, 48 h; series mostly up to 57.5 µM. The essentials: as §3
The test system of assay [14] is TAB165. Put plainly: qHTS profiling for inhibitors of Plasmodium falciparum proliferation (AID 504749). Also: nearly all actives have a fitted effect of over 60% in size. Also: potency is read from the fitted curve at half-maximal effect. Conditions: P. falciparum in erythrocytes, SYBR Green DNA, 72 h; series mostly up to 28.7 µM. The method in brief: (§4)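 P. falciparum-infected erythrocytes (0.3% parasitemia, 2.5% hematocrit final) were exposed to compounds for 72 h at 37 C in 5% CO2, then lysed with SYBR Green buffer overnight at room temperature; parasite DNA fluorescence was normalized to artemisinin and DMSO controls.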
(Quantitative high-throughput screening tests each substance at several concentrations.)

Assay [15] has as its system W2. Described as above. To be noted: P. falciparum in erythrocytes, SYBR Green DNA, 72 h; series mostly up to 28.7 µM. The method in brief:
as §4

Assay [16] concerns HACAT. Put plainly: qHTS assay to identify novel small-molecules to repurpose for Merkel cell carcinoma treatment (AID 1296009). Also: nearly all actives have a fitted effect of over 60% in size. Also: potency is read from the fitted curve at half-maximal effect. As to activity change, negative = cytotoxicity: % is scaled to controls: 0 for no effect and ±100 for the full control effect. To be noted: MCC and control cell lines, CellTiter-Glo viability, 72 h; at 44.8 µM (top of the series) unless noted. The method in brief:
as §2

Assay [17] relates to HEK293T. Described as above. Conditions: MCC and control cell lines, CellTiter-Glo viability, 72 h; at 44.8 µM (top of the series) unless noted. The essentials: as §2
The test system of assay [18] is MCC-26. The description is as above. Conditions: MCC and control cell lines, CellTiter-Glo viability, 72 h; series mostly up to 46 µM. The method in brief: as §2
For assay [19], the system named is WaGa. The description is as above. To be noted: MCC and control cell lines, CellTiter-Glo viability, 72 h; series mostly up to 46 µM. The method in brief: as §2
The test system of assay [20] is NIH3T3. The assay is described as above. To be noted: MCC and control cell lines, CellTiter-Glo viability, 72 h; at 44.8 µM (top of the series) unless noted. The method in brief: as §2

Structures are written as SMILES. Values joined by “and” are separate entries in the source; they are usually repeats but may differ in a detail not shown here. Equal entries are not always repeated. Records with an inconclusive call do not appear. A number with no mark means an inactive call. Active and inactive are the calls of the source. Calls follow the shape of the dose curve; as a rule, active = well fitted curve in the direction sought with a large enough effect; inconclusive = small, poorly fitted or top-dose-only effect, or another doubt; inactive = no such curve, though single readings can be large; an effect the other way counts as inactive or inconclusive.

For `CC/C=C(\C(=O)N[C@@H]1C(=O)N2C(C(=O)OCOC(=O)C(C)(C)C)=C(COC(N)=O)CS[C@H]12)c1csc(N)n1`, the max response in assay [1] is -3.67%; in assay [2], 1.21%; in assay [3] it was -0.519% and -7.83%; in assay [4], -16.1% and -3.61%; in assay [5], -1.08%. Moreover, the Potency entry in assay [6], in [7], in [8], in assay [9], in [10] and in [11] was “inactive” throughout. The Potency result in [12] and in assay [13] was “inactive” each time.
In the case of `COc1cc2[nH]c(=O)[nH]c(=O)c2cc1OC`, the Potency result in assay [14], in assay [15], in [6], in [18], in assay [7] and in [8] was “inactive” each time. In addition, the Potency result in assay [9], in assay [19], in assay [10], in [12] and in assay [13] was “inactive” in each case. The outcome in assay [1], in assay [2], in assay [3], in [16] and in assay [17] was inactive. In addition, the max response in assay [5] is 2.37%.
As to `OC[C@H]1O[C@@H](O[C@@H]2[C@@H](CO)O[C@](O)(CO)[C@H]2O)[C@H](O)[C@@H](O)[C@H]1O`, the max response was -1.41% in assay [1] and 4.19% in assay [5]. Also, the outcome in assay [2], in assay [3], in assay [16] and in assay [17] was inactive. In addition, the Potency result in assay [6], in [18], in assay [7], in [8], in [9] and in assay [19] was “inactive” in each case. For the same molecule, the Potency result in [10], in assay [11], in [12] and in [13] was “inactive” throughout.
As for `Cc1ncc(COP(=O)(O)O)c(C=O)c1O`, the Potency entry in assay [14], in assay [15], in assay [6], in [18], in [7] and in [8] was “inactive” throughout. Moreover, the Potency entry in assay [9], in [19], in [10], in assay [11], in assay [12] and in assay [13] was “inactive” throughout. The values for the max response in assay [1] and in assay [5] were 2.82% and 3.84%, respectively. Moreover, the molecule was classed as inactive in assay [2], in assay [3], in assay [16] and in assay [17].
As for `O=c1[nH]c(=O)c2[nH]c(=O)[nH]c2[nH]1`, the Potency entry in assay [14] and in assay [15] was “inactive” throughout. In addition, the max response in assay [1] was -3.74%; in [2], -1.57%; in assay [3], 1.96%. Also, the molecule was called inactive in assay [5]. Further, the activity change, negative = cytotoxicity in [6] is -1.19% [at 9.22 µM]; in assay [18], -17% [at 9.22 µM]; in assay [7] it was -12.1% [at 9.22 µM]; in [8] it was 7.3% [at 9.22 µM]; in assay [9] it was -5.4% [at 9.22 µM]; in [19], -8.78% [at 9.22 µM]. In addition, the activity change, negative = cytotoxicity is -3.59% [at 11.6 µM] in [10], -0.141% [at 11.6 µM] in [12] and -0.66% [at 11.6 µM] in assay [13]. The outcome in [20] was “inactive [at 9.27 µM]”.
For `Cc1ccc2nc(N)[nH]c(=O)c2c1Sc1ccncc1`, the Potency in assay [14] is 2 µM (active); in assay [2], 8.2 µM (active); in assay [3], 1.33 µM (active) and 2.59 µM (active); in assay [5], 2.37 µM (active) and 6.51 µM (active); in assay [19], 3.35 µM (active). The max response in assay [1] was -27% and -23.5%; in assay [4], -5.1%. For the same molecule, the Potency result in assay [18], in assay [7], in [10] and in assay [13] was “inactive” in each case.
